Rows were chosen to be rich in hits. Some 28% of all compounds tested hit in one or more screens of this group.
CYP2C9 activ: human CYP2C9 activators, primary screen, biochemical, luminescence. AID 1024, 2008. activation factor at 5 µM. 1.4% of 96,000 active. recombinant CYP2C9, luciferin-H conversion; active compounds read high; factor 1 = untreated enzyme, 0 = blocked;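 active means activation factor of 2 or more for CYP2C9 at a 5 µM dose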;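 further: 0 = sulfaphenazole-blocked wells and 1 = vehicle-only wells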
CYP2C9 inhib: blockers of cytochrome P450 2C9 activity – biochemical, luminescence, ADME assay, primary screen; P11712; CYP2C9 Supersomes, luciferin-H conversion; inhibition, % at 5 µM; 20% of 96,000 active; AID 777, 2007;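 active means blocking of liver enzyme CYP2C9 beyond about 50% at 5 µM, limit read from the data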
CYP2C19 act: human CYP2C19 activators, primary screen, biochemical, luminescence. Cytochrome P450 2C19 (Homo sapiens), P33261. recombinant CYP2C19, luciferin-H EGE luminescence; active compounds read high; 0 = fully inhibited enzyme, 1 = untreated enzyme. activation factor at 5 µM. 96,000 tested, under 10 active;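 active means activation factor of at least 2 at 5 µM in the primary screen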;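 further: 0 = wells with 2.5 mM tranylcypromine and 1 = vehicle-only wells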
CYP2C19 inh: blockers of cytochrome P450 2C19 activity – biochemical, luminescence, ADME assay, primary screen. P33261. CYP2C19 Supersomes, luciferin-H EGE luminescence, 30 min. inhibition, % at 5 µM. 21% of 96,000 active. AID 778, 2007;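 active means CYP2C19 inhibition above a set limit at 5 µM in the primary screen, cut at about 50% in these data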;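 further: plate controls were negative control wells for no effect and 2.5 mM tranylcypromine positive control for full effect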
CD11b adhes enh: enhancers of CD11b/CD18 adhesion to fibrinogen, primary screen, K562 cells, luminescence; activation, % at 10 µM; Integrin beta-2 (Homo sapiens) + Integrin alpha-M (Homo sapiens), P05107+P11215; 0.07% of 93,000 active; ATPlite luminescence; AID 1499, 2009;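 active means 10 µM primary screen giving 50% or more activity, confirmed by 40% or more on retest at that dose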
Target sequence (P05107 whole entry, looked up, other chains not shown): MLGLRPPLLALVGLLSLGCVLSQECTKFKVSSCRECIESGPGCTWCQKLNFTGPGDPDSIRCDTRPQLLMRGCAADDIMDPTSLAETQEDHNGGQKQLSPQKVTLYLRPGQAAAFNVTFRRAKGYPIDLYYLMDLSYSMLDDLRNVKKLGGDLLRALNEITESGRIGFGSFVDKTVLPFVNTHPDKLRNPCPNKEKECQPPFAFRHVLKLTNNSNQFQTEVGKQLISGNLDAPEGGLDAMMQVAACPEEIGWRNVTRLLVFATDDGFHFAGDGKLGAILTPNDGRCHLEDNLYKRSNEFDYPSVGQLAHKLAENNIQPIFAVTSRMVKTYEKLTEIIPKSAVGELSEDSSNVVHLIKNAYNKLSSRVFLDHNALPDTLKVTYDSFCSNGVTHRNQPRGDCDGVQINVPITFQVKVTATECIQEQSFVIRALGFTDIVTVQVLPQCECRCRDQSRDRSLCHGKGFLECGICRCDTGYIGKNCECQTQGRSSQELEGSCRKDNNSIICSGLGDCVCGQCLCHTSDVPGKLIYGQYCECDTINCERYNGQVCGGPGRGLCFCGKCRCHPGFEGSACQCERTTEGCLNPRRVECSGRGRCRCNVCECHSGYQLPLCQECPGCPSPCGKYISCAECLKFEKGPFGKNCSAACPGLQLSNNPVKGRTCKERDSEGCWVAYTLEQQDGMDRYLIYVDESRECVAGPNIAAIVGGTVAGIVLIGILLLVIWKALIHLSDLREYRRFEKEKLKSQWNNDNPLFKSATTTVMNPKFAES
CD11b adhes inh: inhibitors of CD11b/CD18 adhesion to fibrinogen, primary screen, K562 cells, luminescence | ATPlite luminescence; Mn2+ added to activate the integrin | inhibition, % at 10 µM | 0.54% of 93,000 active;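 active means primary inhibition of 50% or more at 10 µM, then 40% or more on retest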
* hit, by the source's call; . = not tested or not shown.

SMILES	CYP2C9 activ	CYP2C9 inhib	CYP2C19 act	CYP2C19 inh	CD11b adhes enh	CD11b adhes inh
CC(SCc1ccccc1)C(=O)N/N=C/c1cc2c(cc1Br)OCO2 (stereo not given)	0.3	69.7*	0.6	35.3	-3.7	-9.0
CCOC(=O)CNC(=O)CSc1nc(C)cc(C)c1C#N	1.9	-91.5	0.2	82.6*	-5.0	4.6
CCc1ccccc1NC(=O)Cn1nc(C(F)(F)F)cc1C1CC1	0.9	5.0	0.2	83.0*	-1.5	-1.1
CC1CCCN(C(=O)C(C)Sc2nc(-c3ccccc3)cc(C(F)(F)F)n2)C1 (stereo not given)	0.4	60.2*	0.3	71.3*	-0.8	29.5
COc1ccc(NS(=O)(=O)c2ccc(NS(=O)(=O)c3ccc(SC)cc3)cc2)c(OC)c1	0.2	83.4*	0.8	20.5	-2.2	-6.9
Brc1ccc(OCc2ccccc2)c(CNCc2ccncc2)c1	0.2	84.3*	0	99.4*	.	.
COc1ccc(NC(=O)/C(=C\c2ccc3c(c2)OCO3)NC(C)=O)cc1	.	.	.	.	-4.2	3.6
CCOC(=O)C1CCCN(C(=O)c2cc(Nc3ccc(OC)cc3)nc3ccccc23)C1 (stereo not given)	0.2	76.8*	0.8	19.5	0.9	16.3
C=CCNC(=O)CN(c1ccccc1OCC)S(=O)(=O)c1ccc(C)cc1	0.3	68.3*	0.3	65.8*	4.3	-13.8
CCCn1c(NCc2ccc(C)o2)nc2ccccc21	1	0.0	0.7	25.5	-0.2	-4.4
CC(C)(C)c1ccc(S(=O)(=O)NCc2ccc(C(=O)N3CCOCC3)cc2)cc1	1.4	-36.1	1	1.8	1.5	-23.0
O=C(CCN1C(=O)c2ccccc2C1=O)Nc1ccc(F)cc1	1	0.3	0.6	37.7	-2.8	5.4
CCn1c(Cc2cccn2C)nnc1SCC(=O)c1ccc(C)cc1	0.7	27.4	0.5	46.7	1.1	-1.0
Cc1ccc(S(=O)(=O)N2c3ccccc3-c3c(ssc3=S)C2(C)C)cc1	.	.	.	.	-1.0	-17.5
CC(=O)Nc1ccccc1OCC(=O)NCCc1ccc(Cl)cc1Cl	.	.	.	.	-0.8	10.6
CCC(=O)OC1(C#CCOc2ccc(OC)cc2)CCN(C)CC1	1.1	-8.8	0.3	65.8*	5.2	-18.7
O=C(CN(c1ccc(F)cc1)S(=O)(=O)c1ccc2c(c1)OCCO2)NCc1ccccn1	0.4	64.4*	0	95.1*	-0.5	-8.3
COc1nc(-c2ccccc2)cc(-c2ccc(OC)c(OC)c2)n1	0.2	79.8*	0.2	75.8*	6.6	8.4
COC(=O)c1ccc(COC(=O)CNC(=O)c2ccco2)cc1	0.9	14.3	0.9	11.5	-2.6	-1.6
O=C(O)Cn1ncc2c1-c1ccoc1CC2	1.1	-6.4	1.2	-18.7	-0.3	15.5
Brc1ccc(-n2cccc2/C=N/n2cnnc2)cc1	0.5	52.8*	0.3	74.4*	0.3	-4.5
Cc1ccc(-c2cc(C(=O)N/N=C\c3cnn(C)c3C)c3ccccc3n2)cc1C	0	98.8*	0.1	87.4*	-5.9	19.7
CCCCCn1c(N2CCN(c3cccc(Cl)c3)CC2)nc2c1c(=O)[nH]c(=O)n2C	0	96.1*	0.2	82.5*	1.2	-1.9
Cc1ccc(-c2csc(C3C(N)=NC(S)=C(C#N)C34CCCCC4)n2)cc1 (stereo not given)	0.1	88.6*	0.5	49.6	14.2	-0.8
COc1cccc(C(=O)Nc2ccc(NC(C)=O)cc2)c1	0.9	12.2	0.7	27.3	-4.6	-5.2
CCn1cnc2sc(C(=O)N(Cc3ccc(N(C)C)cc3)Cc3ccco3)c(C)c2c1=O	0	97.9*	0.1	88.0*	0.8	4.8
C=CCN1C(=O)C2(/C(=C(\O)c3ccc4c(c3)OCCO4)C(=O)C(=O)N2CCCOC)c2ccccc21 (stereo not given)	1.3	-25.4	1.1	-14.8	-3.0	-6.5
COc1ccc(-c2cc3ccccc3oc2=O)cc1NC(=S)NC(=O)c1ccc2c(c1)OCCO2	1	1.2	1.1	-14.4	.	.
COc1ccc(S(=O)(=O)N(C)CC(=O)NC2CCCC2)cc1Cl	1.8	-76.9	0.4	55.3*	1.8	4.6
